Measured values taken from PubChem BioAssay (NCATS).
Records with an inconclusive call do not appear. Activity calls are given as the source filed them. Calls come from the whole dose curve; as a rule, active = well fitted curve in the direction sought with a large enough effect; inconclusive = small, poorly fitted or top-dose-only effect, or another doubt; inactive = no such curve, though single readings can be large; an effect the other way counts as inactive or inconclusive.

Columns and labels:
[1] = Cell Viability - LYMP2-004 (AID 966); note: nearly all actives have a fitted effect of over 65% in size
Outline: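 Viable-cell number estimated from ATP luminescence (CellTiter-Glo) in 2500 human lymphoblastoid cells/well after 24 hr at 37 C with compound. AC50 fitted to the standard Hill equation.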

[2] = Cell Viability - LYMP2-005 (AID 967); note: series mostly up to about 92 µM
Outline: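 CellTiter-Glo luminescence (cellular ATP) read-out; LYMP2-005 lymphoblastoid cells, 2500/well, 5 h pre-incubation, then 24 h compound exposure at 37 C in complete medium. Tetraoctylammonium bromide positive control; AC50 by standard Hill fit.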

[3] = Cell Viability - LYMP2-009 (AID 968); note: series mostly up to about 92 µM; nearly all actives have a fitted effect of over 55% in size
[4] = Cell Viability - LYMP2-011 (AID 969); note: nearly all actives have a fitted effect of over 60% in size
Outline: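 Cells seeded at 2500 per well rest 5 hr before compound addition, then incubate 24 hr at 37 C. CellTiter-Glo reagent is added for 30 min at room temperature before luminescence detection.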

[5] = Cell Viability - LYMP2-013 (AID 970); note: series mostly up to about 92 µM; nearly all actives have a fitted effect of over 55% in size
Outline: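 In complete culture medium, human lymphoblastoid cells were dosed for 24 hr at 37 C, with tetraoctylammonium bromide (6.4pM to 92 uM) as positive control. Viability reflects luciferase-based ATP signal; AC50 derived from concentration-response curves.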

[6] = Cell Viability - LYMP2-015 (AID 971); note: nearly all actives have a fitted effect of over 55% in size
Outline: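 AC50 values reflect Hill-model fits of ATP-based luminescence (CellTiter-Glo) from a human lymphoblastoid line, 2500 cells/well, treated 24 hr at 37 C.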

[7] = Cell Viability - LYMP2-017 (AID 972); note: series mostly up to about 92 µM; nearly all actives have a fitted effect of over 55% in size
Outline: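 In this qHTS format, lymphoblastoid cells in complete medium receive test compound for a day at 37 C before ATP content is quantified by luciferase luminescence. Reported AC50 figures come from standard Hill-equation curve fitting.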

[8] = Cell Viability - LYMP2-019 (AID 973); note: nearly all actives have a fitted effect of over 55% in size
Outline: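 AC50 values come from Hill-equation modelling of qHTS concentration-response curves, where viability is measured as luciferase-based ATP luminescence in the lymphoblastoid line after 24 hr compound exposure in complete culture medium.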

[9] = Cell Viability - LYMP2-021 (AID 974)
Outline: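 In qHTS format, compounds are tested against 2500 lymphoblastoid cells per well for 24 h; viable cell number is inferred from ATP-driven luciferase light, and Hill-equation fitting yields AC50 values.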

[10] = Cell Viability - LYMP2-023 (AID 975)
Outline: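 In this qHTS, ATP-based luciferase luminescence (CellTiter-Glo) is quantified in human lymphoblastoid cells after 24 hr compound treatment at 37 C; tetraoctylammonium bromide serves as positive control. Concentration-response curves are Hill-fitted to give AC50.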

[11] = Cell Viability - LYMP2-025 (AID 976); note: series mostly up to about 92 µM
Outline: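 Luminescent ATP readout after 24 hr treatment of a human lymphoblastoid line (LYMP2-025, 2500 cells/well, 37 C). Reagent developed 30 min at room temperature; AC50 fitted with the Hill equation.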

[12] = Cell Viability - LYMP2-002 (AID 977); note: series mostly up to about 92 µM
Outline: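 Human lymphoblastoid cells (2500/well) in complete medium were preincubated 5 hr at 37 C, then exposed to compounds for 24 hr at 37 C. Intracellular ATP was read by CellTiter-Glo luminescence; AC50 came from Hill-equation concentration-response fits.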

[13] = Cell Viability - LYMP2-006 (AID 978); note: series mostly up to about 92 µM; nearly all actives have a fitted effect of over 60% in size
Outline: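 Human lymphoblastoid cells, 2500 per well, were preincubated 5 hr at 37 C, then exposed to compounds for 24 hr at 37 C in complete medium. Viability was read as intracellular ATP by CellTiter-Glo luminescence; AC50 from Hill-equation fits of qHTS concentration-response data.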

[14] = Cell Viability - LYMP2-007 (AID 979);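 note: cells exposed to compound for 24 h before reading; nearly all actives have a fitted effect of over 60% in size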
Outline: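 Measured via luciferase-based ATP quantitation: lymphoblastoid cells, 24 hr compound exposure at 37 C, AC50 from Hill fits.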

[15] = Cell Viability - LYMP2-008 (AID 980); note: nearly all actives have a fitted effect of over 60% in size
Outline: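 Measured: ATP-dependent luminescence, proportional to viable cell number, in human lymphoblastoid cells treated 24 hr with compound in complete culture medium. Values are AC50s from Hill-equation modelling of qHTS titrations.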

[16] = Cell Viability - LYMP2-010 (AID 981); note: nearly all actives have a fitted effect of over 55% in size
Outline: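 This 24 hr viability screen uses LYMP2-010 lymphoblastoid cells, quantifies ATP via luciferase luminescence, and derives AC50 from Hill fits of qHTS concentration-response data.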

[17] = Cell Viability - LYMP2-012 (AID 982)
[18] = Cell Viability - LYMP2-014 (AID 983); note: series mostly up to about 92 µM; nearly all actives have a fitted effect of over 50% in size
Outline: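 Quantitative HTS in lymphoblastoid cells: 24 hr compound exposure, then CellTiter-Glo ATP luminescence. Positive control was tetraoctylammonium bromide, 6.4pM to 92 uM.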

[19] = Cell Viability - LYMP2-016 (AID 984); note: nearly all actives have a fitted effect of over 55% in size
Outline: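 Human lymphoblastoid cells (LYMP2-016), 2500/well in complete medium, preincubated 5 hr at 37 C, then compound-treated 24 hr at 37 C. Intracellular ATP read by CellTiter-Glo luminescence after 30 min at room temperature; AC50 from Hill-equation concentration-response fits.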

[20] = Cell Viability - LYMP2-018 (AID 985); note: nearly all actives have a fitted effect of over 50% in size
Outline: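 In this qHTS viability assay, cells are treated for 24 hr and cellular ATP is quantified by luciferase-based luminescence, with tetraoctylammonium bromide as positive control.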

Measured: Potency

COC(=O)CCC(=O)OC
inactive: all assays above

COc1cccc(N)c1
not listed: [17]
inactive: all other assays above

c1ccc(Nc2ccccc2)cc1
inactive: all assays above

ICCc1ccccc1
not listed: [16]
inactive: all other assays above

Nc1ccccc1[N+](=O)[O-]
not listed: [16]
inactive: all other assays above

Cc1cc(C)cc(O)c1
not listed: [16]
inactive: all other assays above

Cc1ccc(C(=O)O)cc1
not listed: [17]
inactive: all other assays above

Cc1cccc(C(=O)O)c1[N+](=O)[O-]
inactive: all assays above

O=C1NC(=O)c2cc([N+](=O)[O-])ccc21
not listed: [17]
inactive: all other assays above

C=CCCCC
not listed: [17]
inactive: all other assays above

CCCC(Cl)CCCC(Cl)CCC(Cl)CCC(Cl)CCC(Cl)CCCC(Cl)CCC (stereo not drawn)
not listed: [16] | [17]
inactive: all other assays above

c1ccc(Oc2ccccc2)cc1
not listed: [17]
inactive: all other assays above

CCc1ccccc1
inactive: all assays above

O=C(O)/C=C/C(=O)O
not listed: [16]
inactive: all other assays above

CC(C)c1ccccc1
inactive: all assays above

CC(O)CC(C)O (stereo not drawn)
inactive: all assays above

Cc1ccc(C)o1
not listed: [14] | [17]
inactive: all other assays above

C=C(C)OC(C)=O
not listed: [14]
inactive: all other assays above

OCCO
not listed: [14] | [15]
inactive: all other assays above

C=CCCCCCC
not listed: [12] | [16]
inactive: all other assays above

O=C(Cl)c1ccccc1[N+](=O)[O-]
not listed: [11]
inactive: all other assays above

Cc1cc([N+](=O)[O-])ccc1N
not listed: [12]
inactive: all other assays above

O=Cc1ccc(C(=O)O)cc1
not listed: [15] | [16]
inactive: all other assays above

COC(=O)CS
not listed: [12]
inactive: all other assays above

Clc1ccc(Cl)c(Cl)c1Cl
not listed: [12] | [14] | [15]
inactive: all other assays above

Nc1cccc(O)c1
not listed: [14]
inactive: all other assays above

O=P(O)(OCc1ccccc1)OCc1ccccc1
not listed: [12] | [17]
inactive: all other assays above

Cc1ccc(S(=O)(=O)NC2CCCCC2)cc1
not listed: [12]
inactive: all other assays above

CCOC(=O)OCC
not listed: [14]
inactive: all other assays above

C(=C/c1ccccc1)/c1ccccc1
not listed: [14]
inactive: all other assays above

CC(=O)c1cc(C)oc1C
not listed: [12]
inactive: all other assays above

Cc1ccc2ncccc2c1
not listed: [14]
inactive: all other assays above

Cc1cc(C)cc([N+](=O)[O-])c1
not listed: [12]
inactive: all other assays above

CCc1ccccc1O
not listed: [15]
inactive: all other assays above

CC(C)N=C=NC(C)C
not listed: [14] | [15] | [17]
inactive: all other assays above

NC=O
not listed: [14] | [15]
inactive: all other assays above

COc1ccc(N=[N+]([O-])c2ccc(OC)cc2)cc1
not listed: [12]
inactive: all other assays above

CCC(O)C(C)(C)C (stereo not drawn)
not listed: [15]
inactive: all other assays above

CC(C)(C)OCC1CO1 (stereo not drawn)
not listed: [15]
inactive: all other assays above

O=C1CCCCC1
not listed: [15] | [16]
inactive: all other assays above

O=Cc1ccc(Cl)cc1
not listed: [11]
inactive: all other assays above

CC(=O)c1ccccn1
not listed: [12] | [15]
inactive: all other assays above

C=Cc1ccccc1C=C
not listed: [15] | [16] | [17]
inactive: all other assays above

Cc1ccc(C#N)cc1
not listed: [14] | [17]
inactive: all other assays above

Nc1cccc(S(=O)(=O)O)c1
not listed: [14]
inactive: all other assays above

CC(C)(c1cc(Br)c(OCC(Br)CBr)c(Br)c1)c1cc(Br)c(OCC(Br)CBr)c(Br)c1 (stereo not drawn)
not listed: [12] | [14] | [16]
inactive: all other assays above

C=C(C)C(N)=O
not listed: [14] | [17]
inactive: all other assays above

O=[N+]([O-])c1cc(C(F)(F)F)ccc1Cl
not listed: [12] | [14] | [17]
inactive: all other assays above

C1CCCC1
not listed: [12]
inactive: all other assays above

Nc1cc([N+](=O)[O-])ccc1C(=O)O
not listed: [12]
inactive: all other assays above

O=C(O)c1cccc(Cl)c1Cl
not listed: [12] | [16] | [17]
inactive: all other assays above

C=Cc1ccccn1
not listed: [15]
inactive: all other assays above

CCCC=O
not listed: [15]
inactive: all other assays above

C=CCCCCCCC=C
not listed: [15] | [17]
inactive: all other assays above

CCOc1ccc(NC(C)=O)cc1N
not listed: [12]
inactive: all other assays above

C=Cc1ccc(C=C)cc1
not listed: [11]
inactive: all other assays above

Cc1ccc2ccccc2c1[N+](=O)[O-]
not listed: [11]
inactive: all other assays above

c1ccc2c(c1)ccc1ncccc12
not listed: [11] | [15]
inactive: all other assays above
